Hit rate of the full screen: of about 5,500 compounds, about 2,000 (36%) were called active. Another 18% or so got no clear call; they are omitted. Cut-off read from the data, not from the text of the source: active = normalized growth mostly below about 0.91 (no sharp cut-off); inconclusive = no clear call, values can overlap the other calls; inactive = mostly above about 0.92. Some of the results follow.
Test: chemical genetic growth profiling, strain panel (AID 1159580);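 note: tested at 20 µM; growth read once vehicle control cultures reached saturation at 30 °C; 1 = growth at the plate median or of vehicle wells; lower values mean less growth of the strain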
Conditions: S. cerevisiae deletion strains, growth OD
[1] = locus YAR019C, strain CDC15, hits give low values
[2] = locus YBL105C, strain PKC1, hits give low values
[3] = locus YBR135W, strain CKS1, hits give low values
[4] = locus YBR136W, strain MEC1, hits give low values
[5] = locus YBR160W, strain CDC28, hits give low values
[6] = locus YDL017W, strain CDC7, hits give low values
[7] = locus YDL028C, strain MPS1, hits give low values
[8] = locus YDL101C, strain DUN1, hits give low values
[9] = locus YDL108W, strain KIN28, hits give low values
[10] = locus YDL132W, strain cdc53, hits give low values
[11] = locus YDL214C, strain PRR2, hits give low values
[12] = locus YDR052C, strain DBF4, hits give low values
[13] = locus YDR054C, strain cdc34, hits give low values
[14] = locus YDR226W, strain ADK1, hits give low values
[15] = locus YDR477W, strain SNF1, hits give low values
[16] = locus YER123W, strain YCK3, hits give low values
[17] = locus YER133W, strain GLC7, hits give low values
[18] = locus YFL009W, strain cdc4, hits give low values
[19] = locus YFL029C, strain CAK1, hits give low values
[20] = locus YFR003C, strain YPI1, hits give low values
[21] = locus YFR019W, strain FAB1, hits give low values
[22] = locus YFR028C, strain CDC14, hits give low values
[23] = locus YGR040W, strain KSS1, hits give low values
[24] = locus YGR052W, strain FMP48, hits give low values
[25] = locus YGR092W, strain DBF2, hits give low values
[26] = locus YHR030C, strain SLT2, hits give low values
[27] = locus YHR079C, strain IRE1, hits give low values
[28] = locus YHR082C, strain KSP1, hits give low values
[29] = locus YHR205W, strain SCH9, hits give low values
[30] = locus YIL147C, strain SLN1, hits give low values
[31] = locus YJL095W, strain BCK1, hits give low values
[32] = locus YJL128C, strain PBS2, hits give low values
[33] = locus YJL157C, strain FAR1, hits give low values
[34] = locus YJR016C, strain ILV3, hits give low values
[35] = locus YJR066W, strain TOR1 (second series), hits give low values
[36] = locus YJR066W, strain TOR1, hits give low values
[37] = locus YKL048C, strain ELM1, hits give low values
[38] = locus YKL067W, strain YNK1, hits give low values
[39] = locus YKL101W, strain HSL1, hits give low values
[40] = locus YKL193C, strain SDS22, hits give low values
[41] = locus YKL203C, strain TOR2, hits give low values
[42] = locus YLR113W, strain HOG1, hits give low values
[43] = locus YLR133W, strain CKI1, hits give low values
[44] = locus YLR403W, strain SFP1, hits give low values
[45] = locus YML070W, strain DAK1, hits give low values
[46] = locus YMR001C, strain CDC5, hits give low values
[47] = locus YMR205C, strain PFK2 (second series), hits give low values
[48] = locus YMR277W, strain FCP1, hits give low values
[49] = locus YNL006W, strain LST8, hits give low values
[50] = locus YNL020C, strain ARK1, hits give low values
[51] = locus YNL161W, strain CBK1, hits give low values
[52] = locus YNL183C, strain NPR1, hits give low values
[53] = locus YNL207W, strain RIO2, hits give low values
[54] = locus YNL222W, strain SSU72, hits give low values
[55] = locus YNL307C, strain MCK1 (second series), hits give low values
[56] = locus YOL078W, strain AVO1, hits give low values
[57] = locus YOL136C, strain PFK27, hits give low values
[58] = locus YOR061W, strain CKA2, hits give low values
[59] = locus YOR119C, strain RIO1, hits give low values
[60] = locus YOR231W, strain MKK1, hits give low values
[61] = locus YOR329C, strain SCD5, hits give low values
[62] = locus YPL031C, strain PHO85, hits give low values
[63] = locus YPL153C, strain RAD53, hits give low values
[64] = locus YPL204W, strain HRR25, hits give low values
[65] = locus YPL209C, strain IPL1, hits give low values
[66] = locus YPL256C, strain CLN2, hits give low values
[67] = locus YPR025C, strain CCL1, hits give low values
[68] = locus YPR106W, strain ISR1, hits give low values
[69] = locus YPR111W, strain DBF20, hits give low values
[70] = strain NNK1, hits give low values
[71] = strain TSCII, hits give low values

Measured: normalized growth

COc1ccc(-c2csc(-c3cccnc3)n2)cc1
active: [26] 0.849
inactive: [1] 0.96 | [2] 0.966 | [3] 0.957 | [4] 0.958 | [5] 0.963 | [6] 0.961 | [7] 0.965 | [8] 0.951 | [9] 0.958 | [10] 0.961 | [11] 0.909 | [12] 0.973 | [13] 0.945 | [14] 0.946 | [15] 0.894 | [16] 0.847 | [17] 0.888 | [18] 0.954 | [19] 0.949 | [20] 0.947 | [21] 0.86 | [22] 0.949 | [23] 0.858 | [24] 0.993 | [25] 0.828 | [27] 0.889 | [28] 0.954 | [29] 0.955 | [30] 0.961 | [31] 0.884 | [32] 0.966 | [33] 0.914 | [34] 0.955 | [35] 0.857 | [36] 0.891 | [37] 0.958 | [38] 0.912 | [39] 0.928 | [40] 0.948 | [41] 0.904 | [42] 1.01 | [43] 0.915 | [44] 0.877 | [45] 0.912 | [46] 0.959 | [47] 0.907 | [48] 0.95 | [49] 0.968 | [50] 0.903 | [51] 0.963 | [52] 0.882 | [53] 0.949 | [54] 0.953 | [55] 0.888 | [56] 0.948 | [57] 0.915 | [58] 0.929 | [59] 0.948 | [60] 0.906 | [61] 0.957 | [62] 0.876 | [63] 0.883 | [64] 0.852 | [65] 0.963 | [66] 0.901 | [67] 0.958 | [68] 0.958 | [69] 0.956 | [70] 0.957 | [71] 0.952

COc1ccc(-c2cn3cc(C)ccc3n2)cc1
inactive: [1] 0.98 | [2] 0.975 | [3] 0.97 | [4] 0.978 | [5] 0.971 | [6] 0.987 | [7] 0.986 | [8] 0.984 | [9] 0.983 | [10] 0.977 | [11] 0.97 | [12] 0.985 | [13] 0.973 | [14] 0.982 | [15] 0.975 | [16] 0.953 | [17] 0.981 | [18] 0.98 | [19] 0.973 | [20] 0.98 | [21] 0.981 | [22] 0.975 | [23] 0.966 | [24] 1.07 | [25] 0.937 | [26] 1.01 | [27] 1.02 | [28] 1.04 | [29] 0.963 | [30] 0.983 | [31] 1.02 | [32] 0.943 | [33] 0.968 | [34] 0.979 | [35] 0.995 | [36] 1.06 | [37] 0.957 | [38] 0.976 | [39] 0.961 | [40] 0.978 | [41] 1.05 | [42] 0.923 | [43] 0.956 | [44] 0.96 | [45] 0.956 | [46] 0.977 | [47] 0.973 | [48] 0.979 | [49] 0.995 | [50] 0.963 | [51] 0.971 | [52] 1.02 | [53] 0.977 | [54] 0.975 | [55] 0.953 | [56] 0.978 | [57] 0.969 | [58] 0.973 | [59] 1.03 | [60] 0.959 | [61] 0.982 | [62] 0.979 | [63] 0.986 | [64] 0.992 | [65] 0.962 | [66] 0.96 | [67] 0.978 | [68] 0.971 | [69] 0.954 | [70] 0.978 | [71] 0.972

Reference: PubChem BioAssay AID1159580 (chemical genetic matrix, 2015)
